GCN5L2 inh = qHTS Assay for Inhibitors of GCN5L2; Histone acetyltransferase KAT2A (Homo sapiens), Q92830; GCN5L2 HAT assay, ThioGlo1 CoA-SH fluorescence; Potency, µM (series often up to 58.9 µM), most hits filed as inhibitors; hit rate 0.21% among 390,000
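Titration-based screen in which CoA formation is detected via maleimide probe ThioGlo1 (50uM) turning fluorescent on thiol reaction; substrates H3(1-25) 75uM and acetyl-CoA 70uM, GCN5L2 20nM, 20 min incubation at room temperature.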
IMPase Li cell = qHTS Assay for Identifying the Cell-Membrane Permeable IMPase Inhibitors: Potentiation with Lithium; AID 1457, 2008; hit rate 0.35% among 210,000; CHO-M1 cells, IP1 TR-FRET (IP-One), carbachol + lithium; Potency, µM (doses to about 59.4 µM), hits mostly inhibitors;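 also: IP1 builds up when IMPase is blocked and the TR-FRET signal falls; nearly all actives have a fitted effect of over 50% in size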
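CHO cells stably expressing M1 receptor (2000/well) were cultured 16–30 h, then exposed to compounds with a small lithium addition for 30 min at 37C. IP1 was measured by TR-FRET competition; AC50 from Hill fits.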
JMJD2E inh = qHTS Assay for Inhibitors of Human Jumonji Domain Containing 2E (JMJD2E). Lysine-specific demethylase 4E (Homo sapiens), B2RXH2. JMJD2E catalytic domain, FDH-coupled NADH fluorescence (FDH is formaldehyde dehydrogenase). Potency, µM (titrated, usually from 57.1 µM), actives largely listed as inhibitors. hit rate 1.6% among 230,000. AID 2147, 2009; active = well fitted inhibition curve with a large enough effect, not every such curve was filed as active; inconclusive = small, poorly fitted or top-dose-only effect, or another doubt; inactive = no such curve, though single readings can be large or run the other way; also: nearly all actives have a fitted effect of over 50% in size
Sfp PPTase inh = qHTS Assay for Inhibitors of Bacillus subtilis Sfp phosphopantetheinyl transferase (PPTase). Potency, µM, actives largely listed as inhibitors. hit rate 3.5% among 310,000. Biochemical Sfp PPTase activity, qHTS;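 also: the enzyme is Sfp with the accession as filed and its product quenches rhodamine fluorescence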
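Compounds were incubated with enzyme (final 15 nM) for 15 min at room temperature before substrate addition started the reaction. Fluorescence at 525 nm excitation, 598 nm emission was recorded immediately and after 30 minutes.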
NPSR antag = qHTS Assay for Antagonists of the Neuropeptide S Receptor: cAMP Signal Transduction; hit rate 1% among 220,000; Potency, µM (doses to about 38.3 µM), hits mostly inhibitors; CHO-NPSR cells, cAMP TR-FRET, antagonist mode; Q6W5P4; also: nearly all actives have a fitted effect of over 50% in size
Epigenetic derep = Quantitative High-Throughput Screen for Regulators of Epigenetic Control; murine LDR cells, GFP reporter derepression, 30 h; Potency, µM (doses to about 53.9 µM), usual class: activators; hit rate 0.2% among 280,000; AID 1865, 2009; also: nearly all actives have a fitted effect of over 60% in size
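Readout is the number of GFP-expressing murine LDR cells, counted by cytometry following washing. Cells were treated with compound for 30 h at 37 C; the stably integrated CMV-GFP locus is normally silent.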
Each line names hits and unclear results; the compound was inactive in the other large screens. Hits are enriched below; roughly 3.6% of the tested compounds scored in any of these assays. Unless noted, calls follow the shape of the dose curve; as a rule, active = well fitted curve in the direction sought with a large enough effect; inconclusive = small, poorly fitted or top-dose-only effect, or another doubt; inactive = no such curve, though single readings can be large; an effect the other way counts as inactive or inconclusive.

N=C1/C(=C\c2ccc(SCc3ccco3)o2)C(=O)N=C2SC=NN12	GCN5L2 inh inconclusive, JMJD2E inh 28µM, Sfp PPTase inh 79µM
COc1ccc(OC)c2sc(N(Cc3cccnc3)C(=O)c3ccco3)nc12	none (no result: IMPase Li cell, JMJD2E inh, Sfp PPTase inh, NPSR antag)
CCCCc1ccc(/C=C(\C#N)C(N)=S)s1	Sfp PPTase inh 40µM, NPSR antag inconclusive
CSc1nsc(/C=C/Nc2ccc(C(=O)O)cc2)c1C#N	JMJD2E inh 22.4µM
O=C1NC(=O)/C(=C\c2ccc(N3CCOCC3)o2)N1	Sfp PPTase inh 17.8µM
CS(=O)(=O)C1=NSC2=NC(=O)/C(=C\c3ccc(OS(=O)(=O)c4ccccc4)cc3)C(=N)N21	GCN5L2 inh inconclusive (no result: IMPase Li cell, JMJD2E inh, NPSR antag, Epigenetic derep)
CC1CCN(S(=O)(=O)c2ccc3c(ccn3CC(=O)NCc3ccc(N(C)C)cc3)c2)CC1	none (no result: IMPase Li cell, JMJD2E inh, Sfp PPTase inh, NPSR antag)
Cc1ccnc(NC(c2ccccc2O)c2oc(CO)cc(=O)c2O)c1 (stereo unspecified)	JMJD2E inh inconclusive, Sfp PPTase inh 10µM
O=C(/C=C/c1ccco1)N(Cc1ccc(Cl)cc1)C1CCS(=O)(=O)C1 (stereo unspecified)	Sfp PPTase inh 25µM (no result: IMPase Li cell)
Cc1ccc(CSc2nnc3[nH]c(=O)cc(C)n23)cc1	none (no result: IMPase Li cell, JMJD2E inh, Sfp PPTase inh, NPSR antag)
CCOC(=O)CNc1ccc2c(c1)OCO2	JMJD2E inh inconclusive, Sfp PPTase inh 20µM
CCC1=C/C(=C/c2sc3ccccc3[n+]2CC)CC(C)(C)C1	Sfp PPTase inh 35.5µM
O=C1c2c(O)cc(O)cc2O[C@H](c2ccc(O)c(O)c2)C1O (stereo partly specified)	none (no result: IMPase Li cell, JMJD2E inh, NPSR antag, Epigenetic derep)
O=C1CCCC=C1[C@H](O)CCCCBr	none (no result: GCN5L2 inh, IMPase Li cell, JMJD2E inh, NPSR antag)
CC(=O)Nc1ccc2nc(-c3ccccn3)[nH]c2c1	JMJD2E inh inconclusive, Sfp PPTase inh 50.1µM
c1ccc(C2CNCCc3ccccc32)cc1 (stereo unspecified)	none (no result: IMPase Li cell, JMJD2E inh, NPSR antag, Epigenetic derep)
COc1cc(OC)c(Nc2c3c(nc4nc(-c5cccs5)nn24)CCCC3)cc1Cl	none (no result: IMPase Li cell, JMJD2E inh, Sfp PPTase inh, NPSR antag)
CCOC(=O)CC(=O)CSc1nccc(-c2cccnc2)n1	Sfp PPTase inh 56µM (no result: IMPase Li cell)
CCC(=O)Nc1sc2c(c1C#N)CC(C)(CC)OC2 (stereo unspecified)	Sfp PPTase inh 56µM
c1ccc(Cn2c(-c3ccco3)nc3nc4ccccc4nc32)cc1	JMJD2E inh inconclusive
CC12C=C(/C=C/CCc3ccco3)C(C)(C1)C(CCc1ccco1)CC2=O (stereo unspecified)	Sfp PPTase inh inconclusive (no result: GCN5L2 inh, IMPase Li cell, JMJD2E inh, NPSR antag)
CNc1ncncc1-c1ccccc1C(F)(F)F	Sfp PPTase inh inconclusive (no result: JMJD2E inh, NPSR antag, Epigenetic derep)
CCOc1ccccc1CN1CCc2nc(N3CCN(c4ccccc4F)CC3)ncc2C1	none (no result: IMPase Li cell, JMJD2E inh, Sfp PPTase inh, NPSR antag)
O=Cc1ccc(-c2ccccc2C(=O)O)o1	GCN5L2 inh inconclusive, JMJD2E inh inconclusive
Cc1cccc(CN2C(=O)/C(=C\c3ccc(C(=O)NCCCN4CCN(C)CC4)cc3)Oc3ccccc32)c1	Sfp PPTase inh 50µM (no result: IMPase Li cell, JMJD2E inh, NPSR antag, Epigenetic derep)
CCOC(=O)C1(C)/C(=N/Nc2ccccc2OC)C(=O)C(=O)N1c1ccccc1 (stereo unspecified)	JMJD2E inh 25.1µM
Cc1ccc(N2C(=O)C3C4C=CC(CNC(=S)N5CCN(c6cccc(C)c6)C(C)C5)(O4)C3C2=O)cc1 (stereo unspecified)	Sfp PPTase inh 20µM
COC(=O)[C@H](C)[C@H](CC(C)C)NC(=O)[C@H](C)[C@H](CC(C)C)NC(=O)c1ccccn1	none (no result: GCN5L2 inh, IMPase Li cell, JMJD2E inh, NPSR antag, Epigenetic derep)
N#Cc1cccc(NC(=O)N2CCC3(CC2)CCN(C(=O)c2csnn2)CC3)c1	IMPase Li cell 11.2µM (no result: JMJD2E inh, NPSR antag, Epigenetic derep)
